Shown are actives, neighbours in structure and some others; about 3.1% of the full set was active somewhere.
Vif-A3G inh: qHTS for Inhibitors of Vif-A3G Interactions: qHTS; Potency, µM (highest dose often 46.1 µM), actives largely listed as inhibitors; 0.076% of 410,000 active; DNA dC->dU-editing enzyme APOBEC-3G (Homo sapiens), Q9HC16; HeLa A3G-eYFP + Vif (tagged APOBEC3G with the HIV-1 protein that degrades it), YFP fluorescence, overnight; also: nearly all actives have a fitted effect of over 60% in size
Target sequence (Q9HC16 whole entry, looked up): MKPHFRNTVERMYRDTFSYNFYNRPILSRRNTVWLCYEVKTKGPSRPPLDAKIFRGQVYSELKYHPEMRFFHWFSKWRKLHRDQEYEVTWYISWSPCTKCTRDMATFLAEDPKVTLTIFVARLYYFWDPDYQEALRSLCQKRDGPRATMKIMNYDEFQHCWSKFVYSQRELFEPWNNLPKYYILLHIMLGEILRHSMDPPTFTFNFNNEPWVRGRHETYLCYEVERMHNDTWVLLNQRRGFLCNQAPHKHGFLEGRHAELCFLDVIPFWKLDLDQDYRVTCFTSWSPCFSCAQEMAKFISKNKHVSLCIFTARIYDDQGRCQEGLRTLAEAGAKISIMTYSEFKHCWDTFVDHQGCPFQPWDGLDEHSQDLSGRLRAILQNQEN
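Read-out is eYFP fluorescence (Ex 488/Em 500-530) from Vif-expressing HeLa A3G-eYFP cells; more signal means A3G escaped Vif-mediated degradation. Cells plated overnight, compound pinned in, incubated overnight at 37 deg C.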
VDR inhibitor: Inhibitors of the vitamin D receptor (VDR): qHTS. Vitamin D3 receptor (Homo sapiens), P11473. VDR-SRC2-3 peptide fluorescence polarization, 2 h. Potency, µM, actives largely listed as inhibitors. 0.93% of 400,000 active. AID 504847, 2011
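Signal is fluorescence polarization, reporting how far test compounds block the interaction of VDR with the SRC2-3 coregulator peptide after a 2 h room-temperature incubation.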
PLK1 PBD inh: qHTS for Inhibitors of PLK1-PDB (polo-like kinase 1 - polo-box domain): Primary Screen; Potency, µM, most hits filed as inhibitors; Plk1 PBD binding of FITC phosphopeptide, fluorescence polarization; Serine/threonine-protein kinase PLK1 (Homo sapiens), P53350; 2.8% of 360,000 active; also: series mostly up to about 57 µM; nearly all actives have a fitted effect of over 65% in size
TSHR antagonist: Antagonists of the Thyroid Stimulating Hormone Receptor: HTS campaign; Thyrotropin receptor (Homo sapiens), P16473; TSHR-expressing cells, TSH-stimulated cAMP HTRF, 2 h; active compounds read low; activity change, negative = inhibition, % at 11.5 µM; 0.2% of 330,000 active; AID 504810, 2011;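 active = activity change below a set negative limit, meaning inhibition stronger than a set level, cut at about -70% in these data; inconclusive = activity change between two set negative limits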
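TSHR-expressing cells were treated with compounds, then stimulated with TSH at EC80 (4nM final) for 2 hours at 37 deg C. Cellular cAMP was measured by HTRF competition between lysate cAMP and cAMP-d2 for a cryptate-labelled anti-cAMP antibody.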
Vif-APOBEC3F blk: qHTS for Inhibitors of Vif-A3F Interactions: qHTS; HeLa A3F-eYFP + Vif (tagged APOBEC3F with the HIV-1 protein that degrades it), YFP fluorescence increase; Potency, µM (top dose mostly 46.1 µM); 0.2% of 390,000 active; AID 602313, 2012; also: nearly all actives have a fitted effect of over 65% in size
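Fluorescence increase (Ex 488/Em 500-530) after overnight compound treatment at 37 deg C flags inhibition of Vif-driven A3F-eYFP loss in stable HeLa A3F-eYFP/Vif cells seeded overnight beforehand.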
Of the large screens only hits and unclear results are named; the others gave an inactive call; ! = not active in a repeat. Unless noted, calls follow the shape of the dose curve; as a rule, active = well fitted curve in the direction sought with a large enough effect; inconclusive = small, poorly fitted or top-dose-only effect, or another doubt; inactive = no such curve, though single readings can be large; an effect the other way counts as inactive or inconclusive.

O=C(NC(=S)Nc1cccc2ncccc12)c1ccco1	none
COCCOC(=O)N1CCN(/[N+]([O-])=N/Oc2ccc([N+](=O)[O-])cc2[N+](=O)[O-])CC1	none (no result: VDR inhibitor, PLK1 PBD inh, TSHR antagonist, Vif-APOBEC3F blk)
O=C(O)c1cccc(CN2C(=O)c3ccccc3C2=O)c1	none
CCOc1cc(/C=N/O)ccc1OCc1ccc([N+](=O)[O-])cc1	VDR inhibitor inconclusive, PLK1 PBD inh 24µM
N#Cc1c(/N=C/N2CCOCC2)sc2c1CCCCC2	PLK1 PBD inh 21µM
CCc1sc(-c2cc3cccc(OC)c3oc2=O)nc1-c1cc(C)ccc1C	none (no result: PLK1 PBD inh, TSHR antagonist, Vif-APOBEC3F blk)
Cc1cc2oc(C(=O)NCCc3ccc(S(N)(=O)=O)cc3)cc(=O)c2cc1C	VDR inhibitor inconclusive, PLK1 PBD inh 27µM
CSc1ncc(Cl)c(C(=O)Nc2nnc(SC/C=C/c3ccccc3)s2)n1	PLK1 PBD inh inconclusive, TSHR antagonist inconclusive
O=C1c2cccc3c(O)ccc(c23)C(=O)N1Cc1ccccc1	PLK1 PBD inh 6µM
CCOC(=O)c1ccc(NC(=O)c2ccccc2C)cc1	none
COC(=O)c1ccccc1C[C@]1(C(=O)OC)C=C[C@H](C)[C@@H](c2ccccc2)N1C(=O)C(F)(F)F	none (no result: Vif-A3G inh, PLK1 PBD inh, TSHR antagonist, Vif-APOBEC3F blk)
O=C(Nc1ccc2nc3n(c(=O)c2c1)CCCCC3)C(=O)Nc1ccccc1F	Vif-A3G inh inconclusive (no result: PLK1 PBD inh, TSHR antagonist)
Cc1ccccc1-n1sc2cc(F)ccc2c1=O	VDR inhibitor inconclusive, PLK1 PBD inh 1.2µM, TSHR antagonist inconclusive
CCNc1nc(NCC)n2c(SCC(=O)Nc3ccccc3OC(F)F)nnc2n1	none
CC1=NN(c2ccccc2)C(=O)/C1=C\c1cc(C)n(C)c1C	none
CC1(OC(=O)c2ccc(Cl)nc2)C(=O)C=C2C=C(c3ccc(C#N)cc3)OC=C2C1=O (stereo not drawn)	VDR inhibitor 89.1µM! (no result: Vif-A3G inh, PLK1 PBD inh, TSHR antagonist, Vif-APOBEC3F blk)
COC(=O)C1C(=O)C(C(=O)/C=C/c2ccco2)C(=O)CC1(C)C (stereo not drawn)	VDR inhibitor 44.7µM (no result: Vif-A3G inh, PLK1 PBD inh, TSHR antagonist, Vif-APOBEC3F blk)
CCc1c(C(C)S(=O)(=O)c2ccccc2)[nH]c(=O)n1CC (stereo not drawn)	PLK1 PBD inh 15µM
CS(=O)(=O)N(Cc1ccccc1)c1ccc(C(=O)N2CCN(c3cccc(Cl)c3)CC2)cc1	TSHR antagonist -92
COc1ccc(N2CCN(C(=O)c3ccccc3F)CC2)c([N+](=O)[O-])c1	VDR inhibitor inconclusive, PLK1 PBD inh 8.4µM
N#Cc1ccc2c(=O)n(-c3ccccc3)sc2c1	PLK1 PBD inh 3µM (no result: VDR inhibitor, TSHR antagonist)
CCCCCCCCCCCCC/C=C/[C@@H](O)C(CO)NC(C)=O (stereo partly drawn)	none (no result: Vif-A3G inh, PLK1 PBD inh, TSHR antagonist, Vif-APOBEC3F blk)
CC(C)N1CCc2c(sc(NC(=O)c3cc(-c4cccs4)nc4ccccc34)c2C(N)=O)C1	Vif-A3G inh 7.1µM, Vif-APOBEC3F blk inconclusive
CCC(C)c1ccc(-n2c(=O)c3ccccc3n3c(=S)[nH]nc23)cc1 (stereo not drawn)	PLK1 PBD inh 21.2µM
COc1cc(/C=C2\SC(=O)N(CC(=O)Nc3cccc(C)c3)C2=O)cc([N+](=O)[O-])c1O	VDR inhibitor 71µM, PLK1 PBD inh 9.5µM, Vif-APOBEC3F blk inconclusive
O=C1/C(=C/c2cccs2)SC(=S)N1NS(=O)(=O)c1ccccc1	none
O=C(O)C(Cc1ccccc1)N1C(=O)/C(=C/c2ccccc2)SC1=S (stereo not drawn)	VDR inhibitor inconclusive, PLK1 PBD inh inconclusive
O=C(O)COc1ccccc1/C=N/NC(=O)CSc1nc2ccccc2n1Cc1ccccc1Cl	PLK1 PBD inh 60µM
CN(C)C(=O)c1ccc(-c2nc(NCc3cccnc3)c3ccccc3n2)cc1	none (no result: Vif-A3G inh, PLK1 PBD inh, TSHR antagonist, Vif-APOBEC3F blk)
Cc1nnc(NC(=O)C2c3ccccc3Oc3ccccc32)s1	VDR inhibitor inconclusive, PLK1 PBD inh 21.2µM
CN1CCN(c2ncc3nc(-c4ccccc4)c(=O)n(C)c3n2)CC1	none (no result: Vif-A3G inh, PLK1 PBD inh, TSHR antagonist, Vif-APOBEC3F blk)
O=c1c2ccccc2sn1-c1ccccc1F	Vif-A3G inh inconclusive, PLK1 PBD inh 3µM, Vif-APOBEC3F blk inconclusive (no result: VDR inhibitor, TSHR antagonist)
O=C(CSc1ccc(Cl)cc1)N1CCCC1	VDR inhibitor inconclusive, PLK1 PBD inh 24µM
CC(C)[C@H]1CN=C2N(C[C@H](C)NC(=O)CCC3CCCCC3)[C@H](Cc3ccc(O)cc3)CN21	PLK1 PBD inh 13.4µM
CC(=O)NNC(=O)CN1C(=O)/C(=C/c2ccccc2)SC1=S	none
Cc1ccc(O)c(CNc2cccc3cccnc23)c1	none
CCOC(=O)c1ccc(S(=O)(=O)Nc2nc3cc(S(=O)(=O)NC4=NCCCCC4)ccc3s2)cc1	VDR inhibitor inconclusive, PLK1 PBD inh 23.8µM
O=C(CSc1ncc(C(F)(F)F)cc1Cl)N1CCNC1=O	PLK1 PBD inh 27µM (no result: TSHR antagonist)
O=C1NC(=O)/C(=C\c2ccccc2OCc2ccc([N+](=O)[O-])cc2)N1	PLK1 PBD inh 23.8µM
Cn1c(=O)c2c(nc(N3CCCCCC3)n2CC(O)COc2ccccc2)n(C)c1=O (stereo not drawn)	VDR inhibitor inconclusive, PLK1 PBD inh 3µM
CCOC(=O)c1sc(=S)n(CC)c1NC(=O)c1ccccc1	none
OC[C@H]1O[C@@H](O[C@@H]2OC=C[C@H]3[C@H](O)[C@@H]4O[C@]4(CO)[C@@H]23)[C@H](O)[C@@H](O)[C@@H]1O	none (no result: Vif-A3G inh, PLK1 PBD inh, TSHR antagonist, Vif-APOBEC3F blk)
C[C@@H](NC(=O)[C@@H]1Cc2ccccc2CN1C(=O)OC(C)(C)C)C(=O)NC1CCCC1	VDR inhibitor inconclusive, PLK1 PBD inh 30µM
Cc1cc(C)nc(Nc2n[nH]c(COc3ccccc3)n2)n1	VDR inhibitor inconclusive, PLK1 PBD inh 3.4µM
CC(C)CCn1c(=O)c2sccc2n2c(CCCC(=O)NC(C)c3ccccc3)nnc12 (stereo not drawn)	none (no result: PLK1 PBD inh, TSHR antagonist)
CCN(CC)C(=O)N1CCc2ccccc21	PLK1 PBD inh 30µM
COCCC(=O)N1CCC(Oc2ccc(C(=O)N(C)C(C)c3ccon3)cc2)CC1 (stereo not drawn)	PLK1 PBD inh 26.7µM
COc1ccc(C(=O)N/N=C/c2cc(Br)ccc2O)cc1OC	Vif-APOBEC3F blk 11µM
CCOC(=O)C1=C(C(C)=O)C(c2cccnc2)C(C#N)=C(N)O1 (stereo not drawn)	none
O=S(=O)(Nc1ccc(C(F)(F)F)cc1)c1ccc2c(c1)OCCO2	none (no result: PLK1 PBD inh, TSHR antagonist)
S=c1[nH]nc(COc2ccccc2)n1/N=C/c1cccc(Br)c1	PLK1 PBD inh 30µM
CCS(=O)(=O)C1=NN2C(=N)/C(=C\c3ccc(OS(=O)(=O)c4ccccc4)c(OC)c3)C(=O)N=C2S1	none (no result: Vif-A3G inh, VDR inhibitor, PLK1 PBD inh, Vif-APOBEC3F blk)
CC(=O)SC1CC2=CC(=O)CC[C@]2(C)C2CC[C@@]3(C)C(CC[C@@]34CCC(=O)O4)C12 (stereo partly drawn)	none (no result: Vif-A3G inh, PLK1 PBD inh, Vif-APOBEC3F blk)
O=C(O)COc1ccccc1/C=C1\SC(=S)N(/N=C/c2ccccc2O)C1=O	VDR inhibitor inconclusive, PLK1 PBD inh 21µM
